Assay results taken from PubChem BioAssay (NCATS).
Results filed as inconclusive are left out. Activity calls are given as the source filed them. The call rests on the fitted dose curve; in most records, active means well fitted curve in the direction sought with a large enough effect; inconclusive means small, poorly fitted or top-dose-only effect, or another doubt; inactive means no such curve, though single readings can be large; an effect the other way counts as inactive or inconclusive.

Legend:
[1] = UWB1.289 Cancer Cell Toxicity qHTS against the NCATS CANVASS Library (AID 1347347); further: nearly all actives have a fitted effect of over 60% in size
Summary of the method: (§1)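 Quantitative HTS format: an 11-concentration series was applied to 1000 cells/well following a 4-hour attachment. Cultures ran 72 hours before ATP luminescence detection by CellTiter-Glo.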

[2] = OV-SAHO Cancer Cell Toxicity qHTS against the NCATS CANVASS Library (AID 1347348); further: nearly all actives have a fitted effect of over 55% in size
Summary of the method: as §1

[3] = Panc-1005 Cancer Cell Toxicity qHTS against the NCATS CANVASS Library (AID 1347349); further: nearly all actives have a fitted effect of over 60% in size
Source text: Natural products and their derivatives continue to be wellsprings of nascent therapeutic potential. However, many laboratories have limited resources for biological evaluation, leaving their previously isolated or synthesized compounds largely or completely untested. To address this issue, the Canvass library of natural products was assembled (https://tripod.nih.gov/canvass), in collaboration with academic and industry researchers, for quantitative high-throughput screening (qHTS) across a diverse set of cell-based and biochemical assays. The pure (>85% purity by liquid chromatography/mass spectrometry [LC/MS]) Canvass library of 346 natural products were submitted by 45 academic laboratories and companies around the world. […] The library was formatted into 1536-well plates and evaluated in 50 qHTS (in an 11-pnt concentration series) bioassays with broad scope of disease-relevant mechanisms. The resulting data set from 50 different assays was then systematically analyzed to identify overall trends and specific natural products with interesting biological activities. […]
Cancer Cell Toxicity protocol for cell lines COV-362, OV-KATE, OV-SAHO, UWB1.289, UWB1.289-WTBRCA1, HEK-293, HPAF-II, Panc-1005, SW1088, or U-118MG. […] Luminescence signal was acquired via the ViewLux plate reader (PerkinElmer) using a clear filter, 2 second exposure and 2x binning settings.

[4] = SW1088 Cancer Cell Toxicity qHTS against the NCATS CANVASS Library (AID 1347350); further: nearly all actives have a fitted effect of over 75% in size
Summary of the method: as §1

[5] = U-118MG Cancer Cell Toxicity qHTS against the NCATS CANVASS Library (AID 1347351)
Summary of the method: as §1

[6] = COV-362 Cancer Cell Toxicity qHTS against the NCATS CANVASS Library (AID 1347352)
Summary of the method: (§2)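 Luminescent ATP read-out (CellTiter-Glo, 15min at room temperature) measures survival after cells face an 11-point compound series for 72 hours at 37 degrees C/5% CO2.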

[7] = A2780 Cisplatin Sensitive Ovarian Cancer Cell Toxicity qHTS against the NCATS CANVASS Library (AID 1347353); settings: A2780 ovarian cancer viability, ATPLite luminescence, 72 h; at 46.1 µM (top of the series); further: nearly all actives have a fitted effect of over 60% in size
Source text: Natural products and their derivatives continue to be wellsprings of nascent therapeutic potential. However, many laboratories have limited resources for biological evaluation, leaving their previously isolated or synthesized compounds largely or completely untested. To address this issue, the Canvass library of natural products was assembled (https://tripod.nih.gov/canvass), in collaboration with academic and industry researchers, for quantitative high-throughput screening (qHTS) across a diverse set of cell-based and biochemical assays. The pure (>85% purity by liquid chromatography/mass spectrometry [LC/MS]) Canvass library of 346 natural products were submitted by 45 academic laboratories and companies around the world. We collected pure natural products to circumvent deconvolution and structure elucidation due to time and resource limitations. The library was formatted into 1536-well plates and evaluated in 50 qHTS (in an 11-pnt concentration series) bioassays with broad scope of disease-relevant mechanisms. The resulting data set from 50 different assays was then systematically analyzed to identify overall trends and specific natural products with interesting biological activities. […]
Cancer Cell Toxicity protocol 1. […] Luminescence signal was acquired via the ViewLux plate reader (PerkinElmer) using a clear filter, 2 second exposure and 2x binning settings.

[8] = UWB1.289-WTBRCA1 Cancer Cell Toxicity qHTS against the NCATS CANVASS Library (AID 1347354); settings: UWB1.289-WTBRCA1 viability, CellTiter-Glo luminescence, 72 h; at 38.3 µM (top of the series)
Summary of the method: as §2

[9] = HEK-293 Cancer Cell Toxicity qHTS against the NCATS CANVASS Library (AID 1347355); further: nearly all actives have a fitted effect of over 65% in size
Summary of the method: as §2

[10] = HPAF-II 24hr Apoptosis Induction qHTS against the NCATS CANVASS Library (AID 1347356)
Summary of the method: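 Luminescent caspase-3/7 signal (DEVD substrate, Caspase-Glo) served as read-out, taken 15 min after reagent addition to HPAF-II cells exposed 24 h to compounds.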

Measured: outcome

CN(C)CCc1c[nH]c2ccccc12
inactive: all assays above
